# Hit rate of the full screen: of about 410,000 compounds, about 18,000 (4.4%) were called active. Not shown: some 7% with an inconclusive outcome. Cut-off read from the data, not from the text of the source: active = activity change below about -60%; inconclusive = no clear call, values can overlap the other calls; inactive = above about -39%. The sample as a whole holds a higher share of actives than the screen did.
# Experiment: qHTS Assay for inhibitors of the human cytomegalovirus (HCMV)
# Settings: HFF cells, HCMV-luciferase reporter, 72 h; at 57.5 µM; stronger effect = lower value
# Outline: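 Two-dose cell screen: HFF monolayers treated with compounds and infected with luciferase-expressing HCMV at 1 PFU/cell, 72 h at 37C, then lysed for luciferase measurement.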
# % is set by controls: 0 for no effect and ±100 for the full control effect.
row,Compound,"activity change, negative = inhibition"
1,CCCNC(=O)c1ccc(N2CCC3(CC2)CC(c2cccc(Br)c2)=NO3)c(NC(=O)c2ccco2)c1,-2.24% (inactive)
2,COC(=O)C1CCN(C(=O)NC2CC(=O)N(c3ccc4c(c3)OCCO4)C2)CC1 (stereo not drawn),-8.55% (inactive)
3,O=C1C(=O)N(c2ccccc2)c2ccccc21,43.2% (inactive)
4,Cc1cc(S(=O)(=O)N2CCOCC2)ccc1OCC(=O)Nc1cccc(C(F)(F)F)c1,-13.9% (inactive)
5,CC(C)c1nnc(NC(=O)C2CCCN2S(=O)(=O)c2ccc(Cl)cc2)s1 (stereo not drawn),2.67% (inactive)
6,Cc1cccc(C2CC(=O)Oc3c2c(=O)n(C)c2ccccc32)c1 (stereo not drawn),18.7% (inactive)
7,Cc1c(C(=O)N(C)C)sc2c1c(=O)n(-c1ccc(F)cc1)c(=O)n2CC(=O)N(C)c1ccccc1,7.53% (inactive)
8,CCCCn1c(N)c(N(CCC(C)C)C(=O)COC(=O)c2cccnc2OCC)c(=O)[nH]c1=O,-5.28% (inactive)
9,CCn1c2ccccc2c2nnc(SCC(=O)O)nc21,-4.51% (inactive)
10,COC(=O)c1ccc(NC(=O)c2cccc3c2C(=O)N(C2CCCCC2)C3)cc1,12.9% (inactive)
11,Cn1c(CN2CCOCC2)nc2cc(NC(=O)c3ccc(Cl)cc3)ccc21,-84.5% (active)
12,Cc1no[n+]([O-])c1COc1ccccc1/C=C1\NC(=S)NC1=O,-83.4% (active)
13,O=C(NNC(=O)C(O)c1ccccc1)NC1CCCCC1 (stereo not drawn),-11.7% (inactive)
14,Cc1ccsc1C(=O)C1CCCN(Cc2ccc(O)cc2)C1 (stereo not drawn),66.6% (inactive)
15,Cc1ccsc1/C=N/NC(=O)Cc1cc(=O)[nH][nH]1,80.6% (inactive)
16,CCn1c(=O)c2cc(C(=O)NCCc3ccc(Cl)cc3)sc2c2ccccc21,-0.35% (inactive)
17,CCc1nc2nc(C)cc(Nc3ccc(F)c(Cl)c3)n2n1,-29.5% (inactive)
18,CCOc1cc(C2c3c(-c4ccc(Br)cc4)n[nH]c3C(=O)N2c2ccc(Cl)cc2)ccc1O (stereo not drawn),-106% (active)
19,O=C(Nc1ccccc1Cl)N1CCC(CN2CCCC2)CC1,37.3% (inactive)
20,CCN(CC)CCNC(=O)c1cc2c(=O)oc3ccc(C)cc3c2s1,3.23% (inactive)
21,COc1ccc(N2CCN(C(=O)c3cccs3)CC2)cc1,57.6% (inactive)
22,CCc1nccn1S(=O)(=O)c1cc(Br)ccc1Br,3.85% (inactive)

row,Compound,"activity change, negative = inhibition"
1,CCCN(C(=O)Cn1ncc2c([nH]c3ccc(C)cc32)c1=O)c1ccccc1C,-8.94% (inactive)
2,COc1ccc(-c2nc(CS(=O)(=O)CC(=O)NCc3cccc(Br)c3)c(C)o2)cc1,5.73% (inactive)
3,Cc1ccc(CN2COc3cc(C)c4c(oc(=O)c5ccccc54)c3C2)cc1,8.87% (inactive)
4,COc1ccc(C(CCNCc2ccccc2F)c2ccc(F)cc2)cc1 (stereo not drawn),-62.4% (active)
5,Cc1ccc(OCCn2c(CNc3ccccc3C)nc3ccccc32)cc1,38% (inactive)
6,Cc1ccc(CCNC(=O)c2ccc(CS(=O)(=O)Cc3cccc(C)c3)o2)cc1,-17.4% (inactive)
7,COCCNc1ncnc2c1c(-c1ccccc1)cn2-c1ccc(C)c(Cl)c1,-33.4% (inactive)
8,CC1CC(C)CN(C(=O)CSc2nnc(CSc3ncccn3)n2C)C1 (stereo not drawn),-15.8% (inactive)
9,CCC(=O)N1c2ccccc2CC1C(=O)N1CCN(c2ccccc2F)CC1 (stereo not drawn),3.71% (inactive)
10,CCOc1cccc(/C=C/c2ccc3ccccc3n2)c1OC(C)=O,-79.7% (active)
11,Cc1ncsc1CCCl,-26.8% (inactive)
12,CCN(CC)S(=O)(=O)c1cc([N+](=O)[O-])ccc1N=Nc1c(O)n(C)c2ccccc12,-37.9% (inactive)
13,COc1ccccc1Nc1ncc(C(C)=O)c(C)n1,16.2% (inactive)
14,COc1ccc2[nH]c3c(C)c4cc[n+](C)cc4c(C)c3c2c1,-97.6% (active)
15,CC(C)c1ccc(Nc2ncccc2C#N)cc1,52.9% (inactive)
16,Cc1ccc(-n2c(=O)c3cccnc3n2CC(=O)Nc2ccccc2C(F)(F)F)cc1C,-5.4% (inactive)
17,Cc1[nH]c2ccccc2c1C(=O)C(=O)NCc1nnnn1-c1cccc(F)c1,-19% (inactive)
18,CCOC(=O)c1ccc(NC2=CC(c3ccc(OCC)cc3)N(c3ccc(C(=O)OCC)cc3)C2=O)cc1 (stereo not drawn),18.7% (inactive)
19,CCOc1ccccc1NC(=S)N1CCN(c2cccc(C)c2C)CC1,-37.3% (inactive)
20,O=C(Nc1ccc2nc(SCC(=O)N3CCCc4ccccc43)sc2c1)c1ccc(Cl)cc1,95.5% (inactive)
21,Cc1ccc(NC(=O)C(=O)NCC(c2cccnc2)N2CCOCC2)cc1 (stereo not drawn),-12.5% (inactive)
22,COc1ccccc1CCNS(=O)(=O)c1cn(C)nc1C,-2.46% (inactive)

row,Compound,"activity change, negative = inhibition"
1,O=C(CSCc1c(Cl)cccc1Cl)NN1C(=O)c2ccccc2C1=O,12.2% (inactive)
2,O=C1OC(C(=O)Nc2cccc(Br)c2)Cc2ccccc21 (stereo not drawn),7.91% (inactive)
3,CCCn1ccc2c(OCC(=O)NCc3ccc(F)cc3)cccc2c1=O,13.2% (inactive)
4,COc1ccc(OC)c(NC(=O)Cn2c(=O)n(Cc3ccccc3)c(=O)c3ccccc32)c1,-3.04% (inactive)
5,Cc1nc(/N=C(\N)NC(=O)NC2CCCCC2)nc2ccccc12,-84.3% (active)
6,O=C(CSc1nccn1C1CCCC1)Nc1cc(C(F)(F)F)ccc1Cl,-87.5% (active)
7,C/C(=N\NC(=O)c1cc2c(s1)CCC(C)C2)c1cccnc1 (stereo not drawn),-78.9% (active)
8,CCC(C)NC(=O)c1nn(C)c(=O)c2ccccc12 (stereo not drawn),29.9% (inactive)
9,Cc1ccc(NC(=O)Nc2nnc(-c3ccncc3)s2)cc1,-99.3% (active)
10,Cc1cc(C(=O)Nc2cccc(C(F)(F)F)c2)c2c(C)nn(-c3cccc(F)c3)c2n1,-98.1% (active)
11,CCOc1ccccc1CNC(=O)C1CCCN(S(=O)(=O)c2ccc3c(ccn3C)c2)C1 (stereo not drawn),-5.75% (inactive)
12,Cc1cc(C)c(-c2csc(NC(=O)CCCc3nc4ccccc4c(=O)[nH]3)n2)c(C)c1,-72.6% (active)
13,CC(C)c1nnc(NC(=O)COC(=O)/C=C/c2ccc([N+](=O)[O-])cc2)s1,28.8% (inactive)
14,Cc1nnc2n1N=C(c1ccc3c(c1)NC(=O)CO3)CS2,58.6% (inactive)
15,COc1cc(/C=C(\C#N)C(=O)Nc2ccc3ccccc3c2)c([N+](=O)[O-])cc1OC,16.2% (inactive)
16,Cc1ccc(-n2ncc3c(=O)n(Cc4cccc(C(F)(F)F)c4)cnc32)cc1C,1.72% (inactive)
17,CCOC(=O)C(C)Sc1nnc(CSc2nc3nc(C)cc(C)n3n2)o1 (stereo not drawn),-27.1% (inactive)
18,COc1ccccc1CN1CCC(CNC(=O)c2cnn(-c3ccccc3Cl)c2C2CCN(C(=O)OC(C)(C)C)CC2)CC1,-7.53% (inactive)
19,CCCC[C@@H]1CN=C(N)N1CCc1cc(C(F)(F)F)cc(C(F)(F)F)c1,-75% (active)
20,Cc1cc(=O)oc2cc(OCC3CC(c4ccccc4Cl)=NO3)ccc12 (stereo not drawn),-90.9% (active)
21,Cc1cc(-c2ccc(S(=O)(=O)N3CCN(c4cccc(C(F)(F)F)c4)CC3)s2)on1,-38.1% (inactive)
22,Cc1cccn2c(=O)c3cc(C#N)c(=NC(=O)c4cccnc4)n(CC4CCCO4)c3nc12 (stereo not drawn),2.74% (inactive)

row,Compound,"activity change, negative = inhibition"
1,Cc1ccc(C2CC2C(=O)NN)cc1 (stereo not drawn),7.91% (inactive)
2,Cc1ccc(NC(=O)Cn2nnc3sc4c(c3c2=O)CCC(C)C4)cc1 (stereo not drawn),-19.7% (inactive)
3,Cc1ccc(-c2cn3cc(C)ccc3n2)cc1,-91.4% (active)
4,Cc1[nH]c2ccc(S(N)(=O)=O)cc2c1C,28% (inactive)
5,Cc1ccc(NC(=O)N[C@H]2CC[C@@]34CCCN3C(=O)CCC[C@H]4C2Cc2ccccc2)cc1 (stereo partly drawn),26.8% (inactive)
6,O=C(COc1ccc(Cl)cc1)Nc1ccc(-c2nc3cc(Cl)ccc3o2)c(O)c1,71.6% (inactive)
7,O=C(NCCc1ccc(F)cc1)c1ccc(S(=O)(=O)N2CCCCC2)cc1,-3.57% (inactive)
8,Cc1[nH]c2ccccc2c1C(=O)C(C)Sc1nnc(C2CC2)o1 (stereo not drawn),0% (inactive)
9,Cc1ccc(NC(=O)c2ccc(CN3CC(=O)N4CCCCC4C3=O)cc2)c(Cl)c1 (stereo not drawn),48% (inactive)
10,CCOC(=O)CSc1ncc(-c2cccc(Cl)c2)cn1,23.7% (inactive)
11,COc1ccccc1CNC(=O)c1ccc(CS(=O)c2ccccc2Cl)o1 (stereo not drawn),9.25% (inactive)
12,COc1ccc(CCNC(=O)c2cnc3sc(N4CCCCCC4)nn3c2=O)cc1OC,0.444% (inactive)
13,CC(C)c1ccc(NC(=O)Cn2nnc(C(=O)NCCc3ccccc3)c2N)cc1,7.46% (inactive)
14,O=[N+]([O-])c1ccc(C(S(=O)(=O)Cc2ccccc2)S(=O)(=O)Cc2ccccc2)cc1,-20.9% (inactive)
15,CCOC(=O)c1c(NC(=O)CSc2nnc(CNc3ccc(C)cc3C)o2)sc(C)c1C,3.08% (inactive)
16,Cc1cccc(OC(C)C(=O)N2CCc3ccccc3C2)c1 (stereo not drawn),-31.1% (inactive)
17,Cc1cc(C)n(-c2nc(SCC(=O)N3CCCC3)c3c4c(sc3n2)CCCC4)n1,-63.6% (active)
18,COc1ccc(NC(=O)C(c2ccccc2)N2Cc3ccccc3C2=O)cc1 (stereo not drawn),-2.09% (inactive)
19,COc1ccc(C(=O)C[n+]2ccc(N)c(C)c2C)cc1,-93.4% (active)
20,O=C(O)CCc1cccnc1,-25.2% (inactive)
21,Cc1cc(NC(=O)COn2nnc3ccccc32)no1,29.8% (inactive)
22,CC(C)CNc1ncnc2c1cnn2Cc1ccc(Cl)cc1,-30.5% (inactive)

# From PubChem BioAssay AID1259415 (National Center for Advancing Translational Sciences (NCATS), 2018)
